Measurements taken from PubChem BioAssay (Tox21).
Records with an inconclusive call do not appear. Active and inactive are the calls of the source. Unless noted, calls come from the whole dose curve.

Legend:
[1] = Nuclear factor erythroid 2-related factor 2/antioxidant responsive element (Nrf2/ARE) small molecule agonists: qHTS cell viability counter screen in human keratinocytes (AID 1919968; active = well fitted curve in the direction sought with a large enough effect in the repeat runs; an effect the other way counts as inactive or inconclusive; note: nearly all actives have a fitted effect of over 55% in size; note: potency is the fitted concentration of half-maximal effect)
Outline: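 KeratinoSens cells (HaCaT keratinocytes stably carrying an ARE-luciferase reporter) were seeded at 1,500 cells/well and rested 5 h at 37 C/5% CO2. They were then exposed to compounds in DMSO for 23 h. Viability was read by CellTiter-Fluor fluorescence after 1 h.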

[2] = Nuclear factor erythroid 2-related factor 2/antioxidant responsive element (Nrf2/ARE) small molecule agonists: luciferase reporter gene qHTS assay in human keratinocytes (AID 1919969); note: nearly all actives have a fitted effect of over 35% in size; note: potency is the fitted concentration of half-maximal effect
[3] = molecular target: Gonadotropin-releasing hormone receptor (Homo sapiens) (UniProt P30968); experiment: Human gonadotropin-releasing hormone receptor (GnRHR) small molecule agonists, calcium flux assay in GnRHR-HEK293 cells (AID 1920063); note: nearly all actives have a fitted effect of over 35% in size
Outline: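 HEK293 cells stably expressing human GnRHR were plated 18 h at 37 °C, loaded with calcium dye 1 h at 37 °C, then given compound in agonist mode; fluorescence (Ex/Em 480/540) read kinetically for 3 min at 1 s intervals.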

[4] = molecular target: KiSS-1 receptor (Homo sapiens) (UniProt Q969F8); experiment: Human kisspeptin (KISS1R) small molecule agonists, calcium flux assay in KISS1R-HEK293 cells (AID 1920064; active = well fitted curve in the direction sought with a large enough effect in the repeat runs; an effect the other way counts as inactive or inconclusive)
Outline: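 HEK293 cells stably expressing human KISS1R were plated 18 h at 37 °C, loaded with calcium dye for 1 h at 37 °C, then given compound by pin tool. Fluorescence (Ex/Em 480/540) was read kinetically for 3 min.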

[5] = G protein-coupled receptor (GPCR) small molecule agonists, calcium flux assay: HEK293 wild type cell line counter screen (AID 1920065)
Outline: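 Cells were plated and cultured 18 h at 37 C/5% CO2, then loaded with calcium dye for 1 h at 37 C. Compounds in DMSO were pin-transferred in agonist mode, and fluorescence (Ex/Em 480/540) was read kinetically for 3 min at 1 s intervals.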

[6] = p53 small molecule agonists, cell-based qHTS assay with human liver microsomes (AID 1963577);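 note: p53 response element beta-lactamase reporter cells with liver microsomes plus NADPH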
Outline: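 Reporter activation was measured by LiveBLAzer fluorescence intensity in p53RE-bla cells, which had been exposed to compounds for 16 h at 37 C alongside 0.5 mg/mL human liver microsomes and 0.5 mg/mL NADPH (final concentrations).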

[7] = p53 small molecule agonists, cell-based qHTS assay with rat liver microsomes (AID 1963578)
Outline: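 Compound in DMSO added to p53RE-bla cells 5 h post-plating; rat microsomes/NADPH 0.5 mg/mL final; 16 h, 37 C; LiveBLAzer 2 h RT.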

[8] = p53 small molecule agonists, cell-based qHTS assay with rat liver microsomes: qHTS cell viability counter screen (AID 1963580); note: nearly all actives have a fitted effect of over 45% in size; note: potency is the fitted concentration of half-maximal effect
Outline: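 p53RE-bla HCT-116 cells were exposed 16 h at 37 C to compounds with rat liver microsomes (0.5 mg/mL) and NADPH (0.5 mg/mL). Viability was measured in the same wells as ATP content by CellTiter-Glo luminescence.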

[9] = p53 small molecule agonists, cell-based qHTS assay: qHTS cell viability counter screen (AID 1963581); note: nearly all actives have a fitted effect of over 45% in size; note: potency is the fitted concentration of half-maximal effect
Outline: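 p53RE-bla HCT-116 cells were exposed to compounds for 16 h at 37 C; after the beta-lactamase FRET read in the same wells, CellTiter-Glo was added and luminescence (intracellular ATP) read after 30 min at room temperature.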

[10] = p53 small molecule agonists, cell-based qHTS assay (AID 1963582; active = well fitted activation curve with a large enough effect in the signal ratio in the repeat runs, not every such curve was filed as active; the % refers to the signal ratio; note: potency is the fitted concentration of half-maximal effect)
Outline: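 p53RE-bla beta-lactamase reporter cells rested 5 h at 37 C/5% CO2, then received compounds in DMSO by pin transfer and were incubated 16 h at 37 C. LiveBLAzer B/G FRET substrate was loaded for 2 h at room temperature before fluorescence reading.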

[11] = molecular target: 5-hydroxytryptamine receptor 2A (Homo sapiens) (UniProt P28223); experiment: 5-hydroxytryptamine receptor 2A (HTR2A) small molecule antagonists, cell-based qHTS assay (AID 1963586); note: nearly all actives have a fitted effect of over 45% in size
Outline: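 Antagonist-mode intracellular calcium assay: DOI (4 nM) added after 5 min compound pre-incubation at room temperature to dye-loaded HTR2A-CHO cells. Fluorescence followed for 3 min, sampled every second.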

[12] = molecular target: 5-hydroxytryptamine receptor 2A (Homo sapiens) (UniProt P28223); experiment: 5-hydroxytryptamine receptor 2A (HTR2A) small molecule agonists, cell-based qHTS assay (AID 1963587); note: nearly all actives have a fitted effect of over 30% in size
Outline: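 CHO cells stably expressing human HTR2A, plated 18 h, loaded with calcium dye 1 h at 37 C. Agonist mode: compounds added and intracellular calcium fluorescence recorded kinetically for 2 min at 1 sec intervals.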

[13] = molecular target: Muscarinic acetylcholine receptor M1 (Homo sapiens) (UniProt P11229); experiment: Cholinergic receptor muscarinic 1 (CHRM1) small molecule antagonists, cell-based qHTS assay (AID 1963588); note: nearly all actives have a fitted effect of over 40% in size
Outline: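 CHRM1-CHO calcium-flux assay, antagonist mode. Cells were seeded 18 h, dye-loaded 1 h at 37 C and given compound for 5 min at RT, then acetylcholine was added at 50nM. FDSS fluorescence was read 3 min; 15 concentrations, three runs.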

[14] = molecular target: Muscarinic acetylcholine receptor M1 (Homo sapiens) (UniProt P11229); experiment: Cholinergic receptor muscarinic 1 (CHRM1) small molecule agonists, cell-based qHTS assay (AID 1963589); note: nearly all actives have a fitted effect of over 35% in size
Outline: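 CHO cells stably expressing human CHRM1, seeded 18 h at 37 C/5% CO2, dye-loaded 1 h at 37 C, then given compound in agonist mode; intracellular calcium fluorescence read kinetically at 1 s intervals. Fifteen concentrations, three independent runs.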

[15] = molecular target: Beta-2 adrenergic receptor (Homo sapiens) (UniProt P07550); experiment: Adrenergic beta2 receptor (ADRB2) small molecule antagonists, cell-based qHTS assay (AID 1963592); note: series mostly up to about 92 µM; nearly all actives have a fitted effect of over 50% in size
Outline: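 Cells (CHO, stable ADRB2 overexpression) incubated 18-20hr at 37C; compounds added from DMSO; agonist mix (1nM isoproterenol, 100uM IBMX, 25uM Ro-20-1724) added; 0.5hr RT; d2-cAMP and anti-cAMP-cryptate added; 1hr RT; 665/615 nm read.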

[16] = molecular target: Beta-2 adrenergic receptor (Homo sapiens) (UniProt P07550); experiment: Adrenergic beta2 receptor (ADRB2) small molecule agonists, cell-based qHTS assay (AID 1963593);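 note: CHO cells stably overexpressing human ADRB2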
Outline: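 CHO cells stably over-expressing ADRB2 were plated overnight at 37C, then dosed with compounds plus a stimulation mix containing 100uM IBMX and 25uM Ro-20-1724 for 0.5hr at room temperature. cAMP was measured by HTRF competition, 1hr.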

[17] = molecular target: D(2) dopamine receptor (Homo sapiens) (UniProt P14416); experiment: Dopamine D2 receptor (DRD2) small molecule antagonists, cell-based qHTS assay (AID 1963595; active = well fitted inhibition curve with a large enough effect in the signal ratio in the repeat runs, with a control signal flat; the % refers to the signal ratio)
Outline: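 HEK293 cells stably expressing DRD2 were preincubated with 0.1 mM Ro20-1724, then with compound for 10 min at room temperature. Cells were stimulated with 200 nM NKH477 plus 12 nM quinpirole for 30 min, and cAMP was read by HTRF.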

[18] = molecular target: D(2) dopamine receptor (Homo sapiens) (UniProt P14416); experiment: Dopamine D2 receptor (DRD2) small molecule agonists, cell-based qHTS assay (AID 1963594); note: nearly all actives have a fitted effect of over 35% in size
Outline: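 HEK293 cells stably expressing human DRD2, pre-treated with PDE inhibitor Ro20-1724 (0.1 mM final) and compound 10 min at room temperature, then stimulated with NKH477 (200nM […]) for 30 min. cAMP read by HTRF (665/620 nm).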

[19] = cAMP Responsive Elements (CRE) small molecule agonists, cell-based qHTS assay (AID 1963590)
Outline: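 CRE-bla HEK 293T cells in DMEM with 10% dialyzed FBS, NEAA, pyruvate and 25 mM HEPES were plated 18 h at 37 C/5% CO2, then exposed to compounds in DMSO for 3 h before LiveBLAzer B/G FRET substrate addition.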

[20] = cAMP Responsive Elements (CRE) small molecule antagonists, cell-based qHTS assay (AID 1963591; active = well fitted inhibition curve with a large enough effect in the signal ratio in the repeat runs, not every such curve was filed as active; the % refers to the signal ratio)
Outline: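 CRE-bla HEK293T cells were plated 18 h at 37 °C/5% CO2, pinned with compound in DMSO, then stimulated with NKH477 at 0.25 uM final for 3 h. LiveBLAzer B/G FRET substrate was added and plates incubated 2 h at room temperature.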
% is set by controls: 0 for no effect and ±100 for the full control effect.

KiSS-1 receptor (Homo sapiens), sequence (Q969F8 whole entry, looked up): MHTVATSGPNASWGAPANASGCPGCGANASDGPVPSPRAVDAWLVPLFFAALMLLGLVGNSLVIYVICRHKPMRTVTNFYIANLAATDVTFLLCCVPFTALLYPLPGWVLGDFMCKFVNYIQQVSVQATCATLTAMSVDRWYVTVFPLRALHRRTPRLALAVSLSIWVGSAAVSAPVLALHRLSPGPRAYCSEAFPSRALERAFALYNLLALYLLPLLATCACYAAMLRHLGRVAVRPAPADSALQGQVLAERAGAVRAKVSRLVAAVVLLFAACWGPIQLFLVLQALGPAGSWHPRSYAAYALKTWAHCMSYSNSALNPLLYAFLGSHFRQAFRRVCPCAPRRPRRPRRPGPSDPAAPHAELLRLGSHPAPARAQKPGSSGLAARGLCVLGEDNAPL
Beta-2 adrenergic receptor (Homo sapiens), sequence (P07550 whole entry, looked up): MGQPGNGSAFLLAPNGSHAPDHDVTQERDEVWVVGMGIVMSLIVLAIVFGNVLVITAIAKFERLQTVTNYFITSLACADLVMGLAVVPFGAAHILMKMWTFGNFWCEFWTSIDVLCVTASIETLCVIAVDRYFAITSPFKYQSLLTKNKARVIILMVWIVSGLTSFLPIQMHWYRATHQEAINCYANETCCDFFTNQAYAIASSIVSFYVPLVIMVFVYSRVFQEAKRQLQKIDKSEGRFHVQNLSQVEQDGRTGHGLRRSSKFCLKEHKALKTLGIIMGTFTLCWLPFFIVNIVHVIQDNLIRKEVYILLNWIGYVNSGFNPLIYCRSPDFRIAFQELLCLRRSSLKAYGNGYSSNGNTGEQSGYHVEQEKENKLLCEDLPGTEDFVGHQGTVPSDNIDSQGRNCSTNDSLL
Gonadotropin-releasing hormone receptor (Homo sapiens), sequence (P30968 whole entry, looked up): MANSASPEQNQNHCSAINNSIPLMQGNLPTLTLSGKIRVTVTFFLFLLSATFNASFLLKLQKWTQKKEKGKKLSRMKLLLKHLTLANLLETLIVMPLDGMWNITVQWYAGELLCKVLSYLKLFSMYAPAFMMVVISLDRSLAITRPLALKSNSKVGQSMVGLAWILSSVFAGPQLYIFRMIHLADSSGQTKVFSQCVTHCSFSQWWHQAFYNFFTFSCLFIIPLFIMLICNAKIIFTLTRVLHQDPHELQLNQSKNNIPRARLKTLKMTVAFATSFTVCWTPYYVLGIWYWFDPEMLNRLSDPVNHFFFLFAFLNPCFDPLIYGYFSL
5-hydroxytryptamine receptor 2A (Homo sapiens), sequence (P28223 whole entry, looked up): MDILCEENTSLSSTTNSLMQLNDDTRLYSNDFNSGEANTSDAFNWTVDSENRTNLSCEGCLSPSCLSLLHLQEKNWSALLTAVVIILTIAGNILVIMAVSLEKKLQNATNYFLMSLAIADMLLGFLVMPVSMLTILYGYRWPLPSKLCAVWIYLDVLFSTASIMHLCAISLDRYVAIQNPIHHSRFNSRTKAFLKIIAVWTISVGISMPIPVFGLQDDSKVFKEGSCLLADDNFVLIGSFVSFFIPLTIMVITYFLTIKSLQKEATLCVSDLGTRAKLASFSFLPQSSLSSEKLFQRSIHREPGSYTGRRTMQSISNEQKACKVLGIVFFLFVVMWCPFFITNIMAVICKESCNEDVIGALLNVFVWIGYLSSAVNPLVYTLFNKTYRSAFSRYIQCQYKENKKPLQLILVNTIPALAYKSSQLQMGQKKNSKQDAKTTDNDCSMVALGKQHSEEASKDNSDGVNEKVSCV
Muscarinic acetylcholine receptor M1 (Homo sapiens), sequence (P11229 whole entry, looked up): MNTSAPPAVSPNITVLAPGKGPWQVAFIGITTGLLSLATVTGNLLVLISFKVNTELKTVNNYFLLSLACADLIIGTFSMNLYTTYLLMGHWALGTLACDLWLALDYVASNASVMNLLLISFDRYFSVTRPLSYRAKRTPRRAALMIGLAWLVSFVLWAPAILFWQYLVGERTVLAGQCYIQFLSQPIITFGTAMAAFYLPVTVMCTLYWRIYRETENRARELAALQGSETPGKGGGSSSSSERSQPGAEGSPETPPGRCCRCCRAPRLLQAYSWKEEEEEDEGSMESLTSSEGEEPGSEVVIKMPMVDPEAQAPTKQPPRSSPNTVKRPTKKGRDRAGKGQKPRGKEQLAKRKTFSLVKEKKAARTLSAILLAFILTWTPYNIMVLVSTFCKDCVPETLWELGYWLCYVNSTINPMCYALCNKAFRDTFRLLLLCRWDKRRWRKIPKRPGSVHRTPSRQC
D(2) dopamine receptor (Homo sapiens), sequence (P14416 whole entry, looked up): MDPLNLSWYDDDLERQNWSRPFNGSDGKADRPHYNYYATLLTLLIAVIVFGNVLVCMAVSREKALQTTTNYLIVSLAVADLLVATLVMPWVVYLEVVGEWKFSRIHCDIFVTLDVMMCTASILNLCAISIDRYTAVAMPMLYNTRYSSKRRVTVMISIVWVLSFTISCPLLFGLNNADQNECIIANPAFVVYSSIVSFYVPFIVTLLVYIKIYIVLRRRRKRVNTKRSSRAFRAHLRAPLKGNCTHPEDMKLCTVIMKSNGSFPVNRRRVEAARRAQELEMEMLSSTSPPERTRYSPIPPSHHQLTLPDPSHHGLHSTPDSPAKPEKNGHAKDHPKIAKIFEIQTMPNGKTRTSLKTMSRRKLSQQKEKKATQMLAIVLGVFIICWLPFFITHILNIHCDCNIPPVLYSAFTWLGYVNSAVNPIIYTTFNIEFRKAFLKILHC

CC(C)C[C@H](NC(=O)[C@H](CCc1ccccc1)NC(=O)CN1CCOCC1)C(=O)N[C@@H](Cc1ccccc1)C(=O)N[C@@H](CC(C)C)C(=O)[C@@]1(C)CO1
active: Potency [1] 298 nM | Potency [2] 106 nM | Potency [8] 4460 nM | Potency [9] 630 nM | Potency [10] 112 nM
inactive: Potency [3] | outcome [4] | outcome [5] | Potency [6] | Potency [7] | Potency [11] | Potency [12] | Potency [13] | Potency [14] | Potency [15] | Potency [16] | Potency [17]

CCCCNc1c(C(=O)OCC)c(C)nc2c1cnn2CC
inactive: Potency [1] | Potency [2] | Potency [3] | outcome [4] | outcome [5] | Potency [6] | Potency [7] | Potency [8] | Potency [9] | Potency [10] | Potency [11] | Potency [12] | Potency [14] | Potency [15] | Potency [16] | Potency [18] | Potency [17]

c1ccc(CCCc2ccccn2)cc1
inactive: Potency [1] | Potency [2] | Potency [3] | outcome [4] | outcome [5] | Potency [6] | Potency [7] | Potency [8] | Potency [9] | Potency [10] | Potency [11] | Potency [12] | Potency [13] | Potency [19] | Potency [20] | Potency [18]

NC[C@H]1O[C@H](O[C@H]2[C@H](O[C@@H]3O[C@H](CO)[C@@H](O)[C@H]3O)C(O)[C@H](N)C[C@@H]2N)[C@H](N)[C@@H](O)[C@@H]1O (stereo not given in full)
inactive: activity change, negative = cytotoxicity [1] -6.49% [at 8.39 µM] | activity, positive = activation [2] -8.73% [at 8.39 µM] | activity change [3] -0.504% [at 5.22 µM, hits give high values] | activation [4] -0.532% [at 6.97 µM] | activation [5] -0.0987% [at 5.23 µM] | activation [6] 0.817% [at 5.99 µM] | activation [7] -0.761% [at 5.99 µM] | activity change, negative = cytotoxicity [8] 1.61% [at 5.99 µM] | activity change, negative = cytotoxicity [9] 0.386% [at 5.99 µM] | activation [10] -3.27% [at 5.99 µM] | activation [12] -4.1% [at 7.02 µM] | activity, negative = inhibition [13] 1.47% [at 5.58 µM] | activation [14] 0.272% [at 6.97 µM] | activation [19] 4.47% [at 8.39 µM] | activity change, negative = inhibition [17] -1.87% [at 8.38 µM]

NC(=O)Nc1ccc(Cl)c(Cl)c1
inactive: Potency [1] | Potency [2] | Potency [3] | outcome [4] | outcome [5] | Potency [6] | Potency [7] | Potency [8] | Potency [9] | Potency [10] | Potency [12] | Potency [13] | Potency [14] | Potency [19] | Potency [15] | Potency [16] | Potency [18]

CN(C)[C@@H]1C(=O)C(C(=O)NCN2CCCC2)=C(O)[C@@]2(O)C(=O)C3=C(O)c4c(O)cccc4[C@@](C)(O)C3C[C@@H]12 (stereo not given in full)
inactive: Potency [1] | Potency [2] | Potency [3] | outcome [4] | outcome [5] | Potency [6] | Potency [7] | Potency [8] | Potency [9] | Potency [10] | Potency [11] | Potency [13] | Potency [14] | Potency [19] | Potency [20] | Potency [15] | Potency [18] | Potency [17]

CC(C)C1OCCN1CCOC(=O)NCCCCCCNC(=O)OCCN1CCOC1C(C)C (stereo not given)
inactive: Potency [1] | Potency [2] | Potency [3] | outcome [4] | outcome [5] | Potency [6] | Potency [7] | Potency [8] | Potency [9] | Potency [10] | Potency [11] | Potency [13] | Potency [14] | Potency [19] | Potency [20] | Potency [15] | Potency [18]

CC(C)(C)c1cccc(O)c1
active: Potency [2] 61100 nM
inactive: Potency [1] | Potency [3] | outcome [4] | outcome [5] | Potency [6] | Potency [7] | Potency [8] | Potency [9] | Potency [10] | Potency [12] | Potency [13] | Potency [14] | Potency [19] | Potency [20] | Potency [15] | Potency [16] | Potency [18] | Potency [17]

CC(C)C(=O)OCc1cccc(OC(=O)[C@@H]2N3C(=O)[C@@H](NC(=O)Cc4ccccc4)[C@H]3SC2(C)C)c1
inactive: Potency [1] | Potency [2] | Potency [3] | outcome [4] | outcome [5] | Potency [6] | Potency [7] | Potency [8] | Potency [9] | Potency [10] | Potency [12] | Potency [13] | Potency [14] | Potency [19] | Potency [20] | Potency [15] | Potency [18] | Potency [17]

CC(C)(C)C(=O)NCCCC(=O)O
inactive: Potency [1] | Potency [2] | Potency [3] | outcome [4] | outcome [5] | Potency [6] | Potency [7] | Potency [8] | Potency [9] | Potency [10] | Potency [12] | Potency [13] | Potency [14] | Potency [19] | Potency [20] | Potency [15] | Potency [16] | Potency [18] | Potency [17]

C[C@]12CCC(=O)C=C1CC[C@@H]1[C@@H]2CC[C@@]2(C)[C@H]1CC[C@]2(O)C(=O)CO
inactive: Potency [1] | Potency [2] | Potency [3] | outcome [4] | outcome [5] | Potency [6] | Potency [7] | Potency [8] | Potency [9] | Potency [10] | Potency [11] | Potency [12] | Potency [14] | Potency [15] | Potency [16] | Potency [18]

CC(C)(C)c1cc(C=O)cc(C(C)(C)C)c1O
inactive: Potency [1] | Potency [2] | Potency [3] | outcome [4] | outcome [5] | Potency [6] | Potency [7] | Potency [8] | Potency [9] | Potency [10] | Potency [11] | Potency [12] | Potency [14] | Potency [19] | Potency [20] | Potency [15] | Potency [18] | Potency [17]

c1ccc2c(CC3=NCCN3)cccc2c1
inactive: Potency [1] | Potency [2] | Potency [3] | outcome [4] | outcome [5] | Potency [6] | Potency [7] | Potency [8] | Potency [9] | Potency [10] | Potency [13] | Potency [14] | Potency [19] | Potency [20] | Potency [15] | Potency [16] | Potency [18] | Potency [17]
